Measured values: PubChem BioAssay (NCI)
About 83,000 compounds went through this panel and 20% of them were active in at least one assay; those are over-represented in the sample as a whole.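 Results are percent growth after 48 hours of single-concentration exposure. 100 means growth as in untreated cells, lower positive values show inhibition; negative values down to -100 show cell death.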 Active and inactive are the calls of the source. The calls were made as follows: active = growth percent below 10; inactive = the rest.

Assays:
Assay in all cases: NCI-60 one-dose screen, 48 h (100 = growth as untreated, 0 = no growth, -100 = all killed)
Conditions in all cases: 10 µM unless noted
T-47D breast = system: T-47D breast
BT-549 breast = system: BT-549 breast
MDA-MB-435 melanoma = system: MDA-MB-435 melanoma
SW-620 colon = system: SW-620 colon
MCF7 breast = system: MCF7 breast
HCT-116 colon = system: HCT-116 colon
HCC-2998 colon = system: HCC-2998 colon
KM12 colon = system: KM12 colon

Measured: growth

CCNCCNc1cc(-c2cccc(C(F)(F)F)c2)c(C#N)c2nc3ccccc3n12
active: T-47D breast -72.4% | BT-549 breast -64.6% | MDA-MB-435 melanoma -93.3% | SW-620 colon -67.3% | MCF7 breast -70% | HCT-116 colon -93.9% | HCC-2998 colon -80.9% | KM12 colon -75.6%

Clc1ccc2[nH]c3c(NCCCN4CCOCC4)ncnc3c2c1
inactive: T-47D breast 72.2% | BT-549 breast 77.9% | MDA-MB-435 melanoma 92.8% | SW-620 colon 57.2% | MCF7 breast 74.6% | HCT-116 colon 36.3% | HCC-2998 colon 87.4% | KM12 colon 86.5%

C=C(Cl)COC(=O)C(C)(C)O
inactive: T-47D breast 99.1% | BT-549 breast 104% | MDA-MB-435 melanoma 104% | SW-620 colon 107% | MCF7 breast 93.3% | HCT-116 colon 99.4% | HCC-2998 colon 102% | KM12 colon 102%

CCN(CC)CCOc1ccc(/C(=C(\C)c2ccc(F)c(OC)c2)c2ccc(Cl)cc2)cc1
inactive: T-47D breast 18.8% | BT-549 breast 59.7% | MDA-MB-435 melanoma 15%
active: SW-620 colon -7.8% | MCF7 breast -3.59% | HCT-116 colon 1.56% | HCC-2998 colon -33.2% | KM12 colon -3.3%

OC(CBr)c1ccnc2ccccc12 (stereo unspecified)
inactive: T-47D breast 89.1% | BT-549 breast 92% | MDA-MB-435 melanoma 100% | SW-620 colon 104% | MCF7 breast 96.3% | HCT-116 colon 90.7% | HCC-2998 colon 103% | KM12 colon 99.3%

C#CC[C@H](N)C(=O)O
inactive: T-47D breast 102% [20 µM] | BT-549 breast 106% [20 µM] | MDA-MB-435 melanoma 102% [20 µM] | SW-620 colon 103% [20 µM] | MCF7 breast 91.7% [20 µM] | HCT-116 colon 96.3% [20 µM] | HCC-2998 colon 116% [20 µM] | KM12 colon 105% [20 µM]

CCN(CC)CCCNC(=O)c1ccc(N)cc1O
inactive: T-47D breast 107% | BT-549 breast 98.7% | MDA-MB-435 melanoma 117% | SW-620 colon 96.2% | MCF7 breast 96.8% | HCT-116 colon 94.7% | HCC-2998 colon 78.8% | KM12 colon 106%

Cc1c2c(cn1Cc1ccccc1)CCc1cn(C)nc1-2
inactive: T-47D breast 87.9% | BT-549 breast 74.4% | MDA-MB-435 melanoma 104% | SW-620 colon 109% | MCF7 breast 85.2% | HCT-116 colon 74.3% | HCC-2998 colon 97.6% | KM12 colon 99.9%

Cc1c(C(N)=O)sc2nc(C)n(/N=c3\scc(-c4ccccc4)n3Cc3ccccc3)c(=O)c12
active: BT-549 breast -6.7%
inactive: T-47D breast 34.7% | MDA-MB-435 melanoma 12.2% | SW-620 colon 12.5% | MCF7 breast 17.3% | HCT-116 colon 29.1% | HCC-2998 colon 57.1% | KM12 colon 13.6%

O=C(/C=C/C12c3ccccc3C(c3ccccc31)C1C(=O)N(c3ccccc3)C(=O)C12)c1ccc(Cl)cc1 (stereo unspecified)
active: MDA-MB-435 melanoma 0.197% | SW-620 colon 7.56% | HCT-116 colon -18% | HCC-2998 colon -24% | KM12 colon 7.23%
inactive: T-47D breast 30.4% | BT-549 breast 16.1% | MCF7 breast 18.4%

CCO/C=N/C1=C(C#N)C(c2ccc(OC)cc2)c2c(c3ccccc3n(C)c2=O)O1 (stereo unspecified)
inactive: T-47D breast 101% | BT-549 breast 117% | MDA-MB-435 melanoma 107% | SW-620 colon 101% | MCF7 breast 94.8% | HCT-116 colon 102% | HCC-2998 colon 106% | KM12 colon 103%

N#Cc1c(-c2ccc(C(F)(F)F)cc2)cc(N2CC(O)C2)n2c1nc1ccccc12
inactive: T-47D breast 36.1% | BT-549 breast 37.9% | MDA-MB-435 melanoma 83.7% | SW-620 colon 82.8% | MCF7 breast 81.6% | HCT-116 colon 55.4% | HCC-2998 colon 95.6% | KM12 colon 74.2%

COc1c(C)cnc(CSc2nc(-c3ccc(C)cc3)cn2-c2ccc(Cl)cc2)c1C
inactive: T-47D breast 88.1% | BT-549 breast 102% | MDA-MB-435 melanoma 110% | SW-620 colon 100% | MCF7 breast 102% | HCT-116 colon 79.8% | HCC-2998 colon 106% | KM12 colon 105%

CC(=O)c1sc(-c2ccccc2)cc1N
inactive: T-47D breast 83% | BT-549 breast 101% | MDA-MB-435 melanoma 94.1% | SW-620 colon 96.5% | MCF7 breast 97.7% | HCT-116 colon 98.8% | HCC-2998 colon 99.4% | KM12 colon 104%

COc1cc2ccccc2cc1C(=O)NC(=S)Nc1ccc(-c2nc3ccccc3[nH]2)cc1
inactive: T-47D breast 76.9% | BT-549 breast 45.6% | MDA-MB-435 melanoma 80.2% | SW-620 colon 80.5% | MCF7 breast 59% | HCT-116 colon 82% | HCC-2998 colon 96.3% | KM12 colon 68.2%

C[C@@H]1C(=O)N(C[C@@H](Cc2ccccc2)NC(=O)OCc2ccccc2)[C@]1(Cc1ccccc1)C(=O)OCc1ccccc1
inactive: T-47D breast 22.3% | BT-549 breast 61.3% | MDA-MB-435 melanoma 48.3% | SW-620 colon 40.9% | MCF7 breast 27% | HCT-116 colon 34.4% | HCC-2998 colon 72.8% | KM12 colon 26%

COc1ccc2c(c1)/C(=C\c1sc(=S)[nH]c1O)C(C(=O)O)=N2
inactive: T-47D breast 94.3% | BT-549 breast 109% | MDA-MB-435 melanoma 100% | SW-620 colon 95.2% | MCF7 breast 97.7% | HCT-116 colon 99.6% | HCC-2998 colon 103% | KM12 colon 99.6%

Cc1ccc(Nc2ccc(Nc3ccc(C)cc3S(=O)(=O)O)c3c2C(=O)c2ccccc2C3=O)c(S(=O)(=O)O)c1
inactive: T-47D breast 111% | BT-549 breast 103% | MDA-MB-435 melanoma 103% | SW-620 colon 92% | MCF7 breast 92.2% | HCT-116 colon 87% | HCC-2998 colon 112% | KM12 colon 96.7%

CCOC(=O)N1CCc2c(sc3c2C(=O)N[C@H](c2ccc(OC)cc2)N3)C1
inactive: T-47D breast 79% | BT-549 breast 108% | MDA-MB-435 melanoma 98.7% | SW-620 colon 99.6% | MCF7 breast 97.7% | HCT-116 colon 93.3% | HCC-2998 colon 104% | KM12 colon 102%

N#C/C(=C\c1ccc2c(c1)OCO2)n1nnc2ccccc21
inactive: T-47D breast 26.2% | BT-549 breast 30.3% | SW-620 colon 12% | MCF7 breast 10.3%
active: MDA-MB-435 melanoma -69.1% | HCT-116 colon 5.72% | HCC-2998 colon -9.93% | KM12 colon -16.2%

CN(CCC(=O)/C(=C\c1ccccc1)c1ccc(Cl)cc1)Cc1ccccc1
active: MDA-MB-435 melanoma 1.24% | SW-620 colon 4.45% | HCT-116 colon 2.49%
inactive: T-47D breast 15.3% | BT-549 breast 12.7% | MCF7 breast 28.3% | HCC-2998 colon 105% | KM12 colon 67.1%

COc1cc(-c2cc(-c3ccc(Nc4nc(Nc5ccccc5)nc(Nc5ccc(Cl)cc5)n4)cc3)nc(N)n2)cc(OC)c1OC
inactive: T-47D breast 38.4% | BT-549 breast 71.1% | MDA-MB-435 melanoma 63.5% | SW-620 colon 87.2% | MCF7 breast 35.5% | HCT-116 colon 34.9% | HCC-2998 colon 58.2% | KM12 colon 52.4%

Cc1nc(-c2ccccc2)cc2c(O)c(C(=O)N/N=C/c3ccc(N(C)C)cc3)[nH]c(=O)c12
inactive: T-47D breast 76.5% | BT-549 breast 103% | MDA-MB-435 melanoma 86.8% | SW-620 colon 75% | MCF7 breast 64.1% | HCT-116 colon 57.6% | HCC-2998 colon 95.2% | KM12 colon 82.3%

O=C1CSC(c2ccccc2Cl)N1c1nnc(Cn2cnnc2)o1 (stereo unspecified)
inactive: T-47D breast 33.3% | BT-549 breast 60.6% | SW-620 colon 39.4% | HCT-116 colon 13.3% | HCC-2998 colon 35.8% | KM12 colon 50.9%
active: MDA-MB-435 melanoma -45.1% | MCF7 breast -8.09%

CCOc1ccc2nc(-c3cccc(OCC(=O)NC(C)C)c3)nc(Nc3ccc(-c4cn[nH]c4)cc3)c2c1
active: T-47D breast -25.2% | BT-549 breast -44.2% | MDA-MB-435 melanoma 6.53% | SW-620 colon 7.06% | MCF7 breast -16.8% | HCT-116 colon 5.64% | KM12 colon 5.29%
inactive: HCC-2998 colon 24.6%

O=C(CCl)N1c2cccc3cccc(c23)N(C(=O)CCl)C1c1cn(-c2ccccc2)nc1-c1cccc([N+](=O)[O-])c1
inactive: T-47D breast 87.7% | BT-549 breast 98.5% | MDA-MB-435 melanoma 84.2% | SW-620 colon 35.4% | MCF7 breast 51.6% | HCT-116 colon 37.3% | HCC-2998 colon 104% | KM12 colon 101%

Cc1ccc(NSc2ccccc2[N+](=O)[O-])cc1
inactive: T-47D breast 27.3% | BT-549 breast 34.1% | SW-620 colon 26.9% | MCF7 breast 30.4% | HCT-116 colon 20.3% | HCC-2998 colon 31.4% | KM12 colon 20.3%
active: MDA-MB-435 melanoma -26.2%

Fc1ccc(Nc2ccc3cc(OCCCN4CCOCC4)ccc3n2)cc1F
inactive: T-47D breast 43.5% | BT-549 breast 68.6% | MDA-MB-435 melanoma 59.9% | SW-620 colon 10% | MCF7 breast 55.7% | HCT-116 colon 47.7% | HCC-2998 colon 20% | KM12 colon 21.3%

CCNCCNc1cc(-c2ccc(C#N)cc2)c(C#N)c2nc3ccccc3n12
inactive: T-47D breast 37.5% | BT-549 breast 40.4% | MDA-MB-435 melanoma 13.9% | MCF7 breast 57.8% | HCC-2998 colon 41% | KM12 colon 29%
active: SW-620 colon -30.2% | HCT-116 colon -27.2%

O=c1cc(-c2ccc(OCc3ccccc3)cc2)oc2c(I)c(OCc3ccccc3)cc(OCc3ccccc3)c12
inactive: T-47D breast 104% | BT-549 breast 101% | MDA-MB-435 melanoma 102% | SW-620 colon 106% | MCF7 breast 101% | HCT-116 colon 95.8% | HCC-2998 colon 105% | KM12 colon 91.8%

Cn1ccnc1C(=O)/C=C/c1ccc(C(=O)Nc2ccc(S(F)(F)(F)(F)F)cc2)cc1
inactive: T-47D breast 27.8% | BT-549 breast 39.6% | MDA-MB-435 melanoma 39.2% | SW-620 colon 12.5% | MCF7 breast 12.5% | KM12 colon 16.6%
active: HCT-116 colon 3.62% | HCC-2998 colon 5.66%

CC(C)c1ccc(C(=O)OC(=O)c2ccc(C(C)C)cc2)cc1
inactive: T-47D breast 95.3% | BT-549 breast 87.9% | MDA-MB-435 melanoma 97% | SW-620 colon 114% | MCF7 breast 98.1% | HCT-116 colon 97.4% | HCC-2998 colon 102% | KM12 colon 123%
